GLP1R inv ag – qHTS of GLP-1 Receptor Inverse Agonists (Inhibition Mode) | Glucagon-like peptide 1 receptor (Homo sapiens), P43220 | HEK293 GLP-1R CRE-luciferase, luminescence, 24 h; GLP-1R form is constitutively active | Potency, µM (series often up to 38.3 µM), actives largely listed as inhibitors | 1.6% of 410,000 active | AID 624417, 2012; also: nearly all actives have a fitted effect of over 55% in size
Target sequence (P43220 whole entry, looked up): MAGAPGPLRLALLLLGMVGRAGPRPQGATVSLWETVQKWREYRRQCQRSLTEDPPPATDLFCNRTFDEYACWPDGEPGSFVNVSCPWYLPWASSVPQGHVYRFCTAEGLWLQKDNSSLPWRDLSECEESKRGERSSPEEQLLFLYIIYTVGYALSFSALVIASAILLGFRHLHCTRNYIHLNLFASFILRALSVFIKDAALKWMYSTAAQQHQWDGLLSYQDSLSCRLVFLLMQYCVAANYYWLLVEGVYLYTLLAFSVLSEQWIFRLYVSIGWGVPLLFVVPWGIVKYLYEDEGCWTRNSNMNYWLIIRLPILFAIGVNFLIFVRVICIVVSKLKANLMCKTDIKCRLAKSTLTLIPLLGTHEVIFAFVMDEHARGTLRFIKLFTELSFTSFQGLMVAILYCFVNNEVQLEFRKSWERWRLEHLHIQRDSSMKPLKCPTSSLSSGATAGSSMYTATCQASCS
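Assay principle: reduced luminescence from a cAMP-responsive reporter in HEK293 cells co-expressing a constitutively active GLP-1R. Conditions: 24 hr compound incubation, 37 deg C, 5% CO2.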
uPA generation – qHTS for Inhibitors of Cell Surface uPA Generation; cell surface uPA generation assay, qHTS; Potency, µM (doses to about 38.3 µM), actives largely listed as inhibitors; 0.31% of 330,000 active; AID 540303, 2011; active = well fitted inhibition curve with a large enough effect; inconclusive = small, poorly fitted or top-dose-only effect; inactive = no such curve, though single readings can be large or run the other way; tested in mouse RAW 264.7 cells; also: nearly all actives have a fitted effect of over 55% in size
MmCpn inh – Inhibitors of TCP-1 ring complex (TRiC) of Methanococcus maripaludis (MmCpn): qHTS; Chaperonin Mm-Cpn (Methanococcus maripaludis); purified Mm-Cpn ATPase, ADP Transcreener TR-FRET; Potency, µM (highest dose often 76.9 µM), actives largely listed as inhibitors; 0.031% of 330,000 active; AID 504842, 2011; also: nearly all actives have a fitted effect of over 80% in size
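Reaction buffer contained 30 mM Tris pH 7.4, 100 mM KCl, 5 mM MgCl2 and 1 mM DTT. Mm-CPN (25 nM final) hydrolysed 10 uM ATP over 30 min at 37°C; ADP was read by HTRF.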
GLP1R ag – qHTS of GLP-1 Receptor Agonists. 0.007% of 380,000 active. Potency, µM (titrated, usually from 45.6 µM), usual class: activators. HEK293 GLP-1R CRE-luciferase, luminescence, 4-6 h; cells express a hypersensitive GLP-1R form. AID 624172, 2012. Glucagon-like peptide 1 receptor (Homo sapiens), P43220
CCT chaperon mod – High-Throughput Screening for Modulators of Cytosolic Chaperonin Activity | purified chaperonin ATPase assay, HTRF ADP detection, 30 min | activity change, % (concentration not given with the values), hits read low | 0.3% of 360,000 active | AID 651819, 2012; in the data active = activity change below about -30%
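TRiC at 40 or 20 nM final (batch-dependent) in 30 mM Tris pH 7.4, 100 mM KCl, 5 mM MgCl2, 1 mM DTT, with compound at single 76 uM and 10 uM ATP, 30 min at 37 deg C. ADP detected by HTRF Transcreener, 665/615 ratio.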
HEK293 tox – qHTS of GLP-1 Receptor Inverse Agonists: Cytotox Screen | 0.13% of 410,000 active | AID 624418, 2012 | Potency, µM (top dose mostly 38.3 µM), most hits filed as inhibitors | HEK293 cAMP-luciferase reporter cells, luminescence, 24 h;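 also: loss of luciferase light is scored as toxicity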
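Luminescence readout: signal drop marks cytotoxicity. Plated cells grew 12 h at 37 °C, 5% CO2, received 23 nL compound for 24 h, then got luciferase reagent, read after 12 min at RT.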
Numbers stand for hits; n = inactive; u = inconclusive; x = not tested or not shown; [ ] = remark or other dose. Shown are actives, neighbours in structure and some others; about 2.2% of the full set was active somewhere. Unless noted, calls follow the shape of the dose curve; as a rule, active = well fitted curve in the direction sought with a large enough effect; inconclusive = small, poorly fitted or top-dose-only effect, or another doubt; inactive = no such curve, though single readings can be large; an effect the other way counts as inactive or inconclusive.

SMILES	GLP1R inv ag	uPA generation	MmCpn inh	GLP1R ag	CCT chaperon mod	HEK293 tox
Cc1ccc(-n2nnc(-c3nsc(NC(=O)c4ccc(C)c(C)c4)n3)c2C)cc1	n	x	x	x	x	n
COc1ccc(CNC(=O)C2CCN(C(=O)c3csc(Nc4ccc(C)cc4)n3)CC2)cc1	7.9µM	n	n	n	n	n
COC(=O)c1c(NC(=O)CCCOc2ccc(C(C)(C)C)cc2)sc2c1C(C(=O)OC)CC2 (stereo not drawn)	n	x	x	x	x	n
Cc1cccc(OCC(=O)NC2CCCc3ccccc32)c1C (stereo not drawn)	2µM	n	n	n	n	n
FC(F)(F)c1ccc(Oc2ccc3ccccc3c2Br)nc1	10µM	n	n	n	n	n
O=S(=O)(Nc1cccc(-c2ccc(N3CCCCCC3)nn2)c1)c1ccccc1Cl	5µM	n	n	n	n	n
C=C(NCc1ccccc1)c1ccccc1O	x	x	x	n	x	x
COc1ccc(NC(=O)N2CCN(c3cccc(C(F)(F)F)c3)CC2)cc1	n	n	n	n	n	n
Cc1ccccc1C(=O)Nc1ccnn1C1CCN(Cc2cccnc2)CC1	n	n	n	n	n	n
Cc1ccc(Sc2ccc(NC(=O)CCl)cc2)cc1C	u	13µM	n	n	n	n
CCC(=O)N1CCc2cc(S(=O)(=O)NC(C(=O)NCCc3ccccc3)C(C)C)ccc21 (stereo not drawn)	n	x	x	x	x	n
CC1Sc2ccc(S(=O)(=O)N3CCC(C(=O)NCc4ccco4)CC3)cc2NC1=O (stereo not drawn)	n	n	n	n	-34	n
CN1[C@@H]2CCC[C@@H]1CC(NC(=O)c1nn(C)c3ccccc13)C2 (stereo partly drawn)	x	x	x	n	x	x
O=C(CNc1cccc(C(F)(F)F)c1)Nc1cccc(S(=O)(=O)N2CCCC2)c1	2.5µM	u	n	n	n	n
Cc1ccc(Nc2sc(C(=O)c3ccccc3)c(N)c2S(=O)(=O)c2ccccc2)c(C)c1	n	x	x	x	x	n
COc1ccc(C(=O)N(Cc2sccc2C)C2CCS(=O)(=O)C2)cc1Cl (stereo not drawn)	n	x	x	x	x	n
O=C(Nc1cccc(Cl)c1)OCCOC(=O)Nc1cccc(Cl)c1	10µM	n	x	n	n	u
CCc1cnc2c(c1SCC(=O)c1ccc(OC)cc1)c(=O)n(C)c(=O)n2C	n	x	x	x	x	n
CC(Nc1ccc(-c2nc(-c3ccncc3)no2)cc1[N+](=O)[O-])c1ccccc1 (stereo not drawn)	u	x	x	x	x	n
O=C(C1CCCN(Cc2ccc3c(c2)OCO3)C1)N1CCCC1 (stereo not drawn)	n	n	n	n	-34	n
Cc1ccc(Cn2cc(CCC(=O)NC3CCC(C)CC3)c3ccccc32)cc1 (stereo not drawn)	u	x	x	x	x	n
CCCN1C(=O)C2(c3ccccc31)c1c(oc3ccc(C)cc3c1=O)C(=O)N2CCOC (stereo not drawn)	n	x	x	x	x	n
COc1ccc(-c2nc(C)c(CCNC(=O)c3ccccc3Br)s2)cc1OC	n	x	x	x	x	n
CC(CSC(=O)c1ccccc1)C(=O)N1CC(Sc2ccccc2)CC1C(=O)O (stereo not drawn)	x	x	x	n	x	x
COc1ccc(C)cc1NC(=O)c1sc2ncnc(N3CCN(c4ccccn4)CC3)c2c1C	n	n	n	n	-138.9	n
SMILES	GLP1R inv ag	uPA generation	MmCpn inh	GLP1R ag	CCT chaperon mod	HEK293 tox
C/C(=C1/SC(=S)N(CCC(=O)O)C1=O)c1ccc(O)cc1	n	n	n	n	-38.4	n
O=C(Nc1ccc2ccccc2n1)c1ccccc1Cl	u	u	n	n	n	n
COc1cccc(Nc2sc(C(=O)c3ccc(Cl)cc3)c(N)c2C(=O)NCc2ccc(C)cc2)c1	u	x	x	x	x	n
CC(=O)NCCNC(=O)c1ccc(Sc2ccccc2)c([N+](=O)[O-])c1	n	n	n	n	-33	n
CN(C)c1ccc(/C=C/c2ccc3ccccc3n2)cc1	n	2µM	n	n	n	n
Cc1cccc(C)c1NC(=O)c1nc(SC(C)C)ncc1Cl	u	x	x	x	x	n
COc1cc(/C=C(\C#N)C(=O)Nc2ccc3c(c2)OCCO3)ccc1O	n	10µM	n	n	n	n
CC(C)CCNC(=O)c1ccc(Cn2c(SCC(=O)NC(C)C)nc3ccccc3c2=O)cc1	n	x	x	n	x	n
Cc1ccccc1OCCSc1nc2ccc(NC(=O)c3cccc(F)c3)cc2s1	u	x	x	x	x	n
Cc1ccc(O)c(CP(=O)(c2ccccc2)c2ccccc2)c1	n	n	n	n	n	n[1.53 µM]
O=C(NC(=S)N1CCN(c2nc(-c3ccccc3)cs2)CC1)c1cccnc1	8.9µM	n	n	n	n	n
CCOc1ccc(-c2cc(C(=O)N3CCN(c4ccccn4)CC3)c3ccccc3n2)cc1	n	x	n	n	n	n
CCc1ccccc1OCC(=O)Nc1cccc(S(=O)(=O)N2CCCC2)c1	11.2µM	n	n	n	n	n
COc1ccccc1N(Cc1ccccc1)S(=O)(=O)c1cccc(C(=O)Nc2ncccc2C)c1	u	n	n	n	n	n
CCOC(=O)c1ccc(NC(=O)CC2C(=O)N(c3ccc(F)cc3)C(=O)N2Cc2cccnc2)cc1 (stereo not drawn)	n	x	x	x	x	n
c1ccc(CN2CCC(Nc3nc(-c4ccccc4)nc4ccccc34)CC2)cc1	5µM	n	n	n	n	u
COCCn1c(CNC(=O)c2cc([N+](=O)[O-])ccc2Cl)nc2cccnc21	n	x	x	x	x	n
CCN(C(=O)c1ccc2c(c1)OCO2)C12CC3CC(CC(C3)C1)C2	11µM	n	n	n	n	n
COc1cccc2c1C(=O)c1c(O)c3c(c(O)c1C2=O)C[C@](O)(C(C)=O)C[C@H]3O[C@@H]1C[C@@H](N)[C@@H](O)[C@@H](C)O1	2.82µM	n	n	n	n	n
CCN(CC)c1ccc(NC(=O)CN2CCN(CC(=O)Nc3ccc(F)cc3)CC2)cc1	13µM	n	n	n	n	n
O=S(=O)(c1ccc(F)cc1)N(CC(O)Cn1c2ccccc2c2ccccc21)c1ccccc1 (stereo not drawn)	u	x	x	x	x	n
Cc1nn(-c2ccccc2)c(Cl)c1C(=O)NCC(C)C	n	n	n	n	n	n
COC(=O)c1c(NC(NC(=O)C(C)C)C(Cl)(Cl)Cl)sc2c1CCC2 (stereo not drawn)	8.9µM	n	n	n	n	n
Cc1ccsc1/C=C1\Oc2cc(O)ccc2C1=O	n	x	x	n	n	n
